Luc counter: blocks Kinase-Glo luciferase, a counter-screen artifact | Q27757 | Kinase-Glo luciferase, ATP luminescence, 8 min | Potency, µM (highest dose often 38.3 µM), inactives show at the highest dose activity change, negative = inhibition, usual class: inhibitors | 200,000 tested, 0.28% active | AID 1379; note: potency is the fitted concentration of half-maximal effect; % is set by controls: 0 for no effect and ±100 for the full control effect; nearly all actives have a fitted effect of over 60% in size
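Luminescence was the read-out, taken after 8-minute incubation at ambient temperature. Luciferase turned over luciferin with 10 uM ATP in imidazole pH 7.2 buffer containing KCl, MgCl2, Tween 20 and BSA.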
CBFb RUNX1 block: CBF-beta/RUNX1 interaction disruption | AlphaScreen CBFb-His/RUNX1-biotin binding, biochemical | Potency, µM (highest dose often 59.8 µM), for the others: top-dose activity, negative = inhibition, hits mostly inhibitors | 230,000 tested, under 10 active; note: % of control where 0% means no effect
Target sequence (Q01196 whole entry, looked up): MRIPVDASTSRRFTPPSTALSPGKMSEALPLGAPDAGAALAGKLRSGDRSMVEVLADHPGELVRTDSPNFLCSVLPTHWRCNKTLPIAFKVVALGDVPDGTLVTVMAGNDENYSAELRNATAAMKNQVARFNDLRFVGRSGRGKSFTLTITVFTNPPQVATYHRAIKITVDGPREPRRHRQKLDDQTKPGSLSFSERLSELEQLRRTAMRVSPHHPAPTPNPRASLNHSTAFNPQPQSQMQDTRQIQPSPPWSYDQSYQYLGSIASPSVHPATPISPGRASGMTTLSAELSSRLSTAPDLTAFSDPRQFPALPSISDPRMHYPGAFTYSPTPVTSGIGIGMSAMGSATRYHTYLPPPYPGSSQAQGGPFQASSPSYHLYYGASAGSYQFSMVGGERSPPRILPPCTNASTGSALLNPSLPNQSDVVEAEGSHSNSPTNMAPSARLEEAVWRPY
Target sequence (Q13951 whole entry, looked up): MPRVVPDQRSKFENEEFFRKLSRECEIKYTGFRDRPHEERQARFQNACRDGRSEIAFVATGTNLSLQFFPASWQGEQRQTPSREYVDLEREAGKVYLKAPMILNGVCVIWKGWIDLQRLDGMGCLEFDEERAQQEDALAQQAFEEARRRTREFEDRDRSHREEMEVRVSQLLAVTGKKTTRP
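Interaction loss through any mechanism counts as activity. Pre-formed complex of His-CBF-beta and biotin-RUNX1 (30 nM apiece) is incubated with compound 15 min, then with 50 ng nickel and 50 ng streptavidin beads for 90 min before AlphaScreen detection.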
TRPV1 agonist: human TRPV1 agonism; TRPV1-expressing cells, Fluo-8 calcium influx, agonist mode; 320,000 tested, 0.19% active; activation, % at 8.33 µM; Q8NER1; in the data active = activation above about 80%; inconclusive = between about 30% and that limit; note: 0% is about no effect
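TRPV1-expressing cells were cultured overnight at 35.5C and loaded with Fluo-8 calcium dye for 40 to 90 min at room temperature. After a 10 s baseline, compound was added and calcium influx was read kinetically for 3 min (ex 480/em 520 nm).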
TCR act: T cell receptor activation; primary human leukocytes, anti-CD3, IL-2 HTRF, 48 h; Potency, µM (series often up to 9.22 µM), for the others: at the top dose activation of IL-2 secretion, hits mostly activators; 330,000 tested, under 10 active; AID 504894; note: % of control where 0% means no effect
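Primary human leukocytes were stimulated with a-CD3 beads plus compounds for 48 hr without co-stimulation; secreted IL-2 was quantified by HTRF using a-IL-2-K (europium cryptate) and a-IL-2-d2, excited at 320nm with acceptor emission read at 665nm.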
MBNL1-CUG inh: MBNL1-poly(CUG) RNA binding inhibition | Q9NR56 | TR-FRET MBNL1-His/biotin-(CUG)12 binding, 665/545 ratio | Potency, µM (titrated, usually from 57.5 µM), for inactives: at the highest dose activity change, negative = inhibition, usual class: inhibitors | 280,000 tested, 0.036% active | AID 2675; active = well fitted inhibition curve with a large enough effect in the signal ratio, with a control signal flat, not every such curve was filed as active; inconclusive = small, poorly fitted or top-dose-only effect, or effect the other way, or a change in a side signal; inactive = no such curve, though single readings can be large or run the other way; the % refers to the signal ratio; note: potency is the fitted concentration of half-maximal effect; % is set by controls: 0 for no effect and ±100 for the full control effect
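Compound titration spanned 92 nM–58 uM against the MBNL1-His/biotin-(CUG)12 complex. After 60 min at room temperature with 5 nM streptavidin-XL665 and 0.055 ng/ul terbium anti-His, ratiometric 665/545 nm emission (Ex 340 nm) normalized to controls.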
TRPV1 PAM: potentiators of human vanilloid receptor 1 (TRPV1); Q8NER1; TRPV1-expressing cells, Fluo-8 calcium influx, capsaicin EC20 potentiation; potentiation, % at 8.33 µM; 320,000 tested, 0.02% active; AID 540277; in the data active = potentiation above about 80%; inconclusive = between about 30% and that limit; note: 0% is about no effect
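TRPV1-expressing cells were cultured overnight at 35.5C and loaded with Fluo-8 calcium dye for 40 to 90 min at room temperature. After a 10 s baseline, compound was added and calcium influx was read kinetically for 3 min (ex 480/em 520 nm).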
Starred values were filed as active, the others as inactive; ? = inconclusive; . = no result given; [ ] = dose if it differs, or a comment. This is a sample that favours compounds with a hit; in the whole collection about 0.35% have one here. Unless noted, calls come from the whole dose curve; as a rule, active = well fitted curve in the direction sought with a large enough effect; inconclusive = small, poorly fitted or top-dose-only effect, or another doubt; inactive = no such curve, though single readings can be large; an effect the other way counts as inactive or inconclusive.

SMILES | Luc counter | CBFb RUNX1 block | TRPV1 agonist | TCR act | MBNL1-CUG inh | TRPV1 PAM
Cc1nonc1C(=O)N/N=C/c1ccc(O)c(O)c1 | 6.3µM* | -6% | 3 | 0%[46.1 µM] | 27% | 23
C[C@H](NCCN(C)C)[C@@H]1CCC2C3CCc4cc(O)ccc4[C@H]3CCC21C (stereo not given in full) | -1%[7.66 µM] | . | . | . | . | .
Cc1ccc(C2CCN(C(=O)Nc3ccc(F)cc3)C2)cc1 (stereo not given) | . | -5% | 83* | -6% | 1% | 1
CCN1/C(=C/C=C/c2sc3ccccc3[n+]2CC)Sc2ccccc21 | . | . | -4 | -11% | . | 11
CCn1c(/C=C/c2ccccc2)nc2ccccc21 | 10µM* | 14% | ? | . | 6% | 2
Cc1ccc(N2C(=O)c3ccccc3C2Nc2ccccc2F)nc1 (stereo not given) | -5% | -2% | -3 | 0% | 2% | -3
CCN(CC)c1ccc2cc(-c3nnc(-c4ccccc4)o3)c(=O)oc2c1 | 2% | 2% | 101* | -2%[46.1 µM] | 20% | 1
Brc1c(-c2ccccc2)nc2n1Cc1ccccc1-2 | . | ? | 11 | -1% | 0% | -1
CSCC[C@H](NC(=O)[C@H](CC(C)C)NC(=O)[C@H](CO)NC(=O)[C@H](CCC(=O)O)NC(=O)[C@H](CC(C)C)NC(=O)[C@H](Cc1ccc(O)cc1)NC(=O)[C@H](CCCCN)NC(=O)[C@H](CCCCN)NC(=O)[C@H](C)NC(=O)[C@H](CO)NC(=O)[C@H](CC(C)C)NC(=O)[C@H](CCC(N)=O)NC(=O)CNC(=O)[C@H](CC(C)C)NC(=O)[C@H](CC(C)C)NC(=O)[C@H](CCCCN)NC(=O)[C@H](CO)NC(=O)[C@H](Cc1ccccc1)NC(=O)[C@H](CC(=O)O)NC(=O)[C@H](CO)NC(=O)[C@@H](NC(=O)[C@H](Cc1ccccc1)NC(=O)[C@@H](NC(=O)CNC(=O)[C@H](CC(=O)O)NC(=O)[C@H](C)NC(=O)[C@@H](N)Cc1cnc[nH]1)C(C)C)[C@@H](C)O)C(N)=O | . | 10% | . | . | . | .
O=C(CCc1cccc(Cl)c1)N1CCCC(Nc2ccccc2)C1 (stereo not given) | . | . | 84* | 8% | -6% | -2
N#CC(C#N)=c1ccc2c(c1)NC1(CCCCC1)N=2 | 13µM* | -27% | 1 | 11% | ? | -9
CCC(/C=C1\Sc2ccc(OC)cc2N1CC)=C\c1sc2ccc(OC)cc2[n+]1CCCS(=O)(=O)[O-] | 10µM* | -17% | -4 | -21% | ? | 2
O=C(NCCN1CCCCC1)c1ccc(Cc2nc3ccccc3[nH]2)cc1 | -3% | . | . | . | . | .
CCOC(=O)CCN1CCN(C(=O)c2ccc(-n3c(=O)c(=O)[nH]c4ccccc43)cc2)CC1 | 2% | . | . | . | . | .
O=C1CCCCN1CCC(=O)N1CCCC(Nc2ccccc2)C1 (stereo not given) | . | . | 0 | -2% | 4% | 7
O=C(Nc1ccccc1)Nc1ccc(C(=O)N2CCCC2)cc1 | 6.3µM* | 2% | 0 | -12% | -6% | 12
CCC(C)(C)C(=O)O[C@@H]1C[C@@H](C)C=C2C=C[C@H](C)[C@H](CC[C@@H]3C[C@@H](O)CC(=O)O3)[C@H]21 | 0% | 10%[21.7 µM] | . | . | . | .
CC(C)(C)c1ccc2c(c1)OC(C(=O)N/N=C\c1ccc[nH]1)CO2 (stereo not given) | . | . | ? | -2% | 5% | 9
CC(=O)OC1C(N2CCCCC2)c2c(ccc(/C=C/C(=O)N3CCCCC3)c2O)OC1(C)C (stereo not given) | -2% | 4% | 81* | 0% | 6% | -18
O=C(O)c1ccccc1-c1c2ccc(=O)cc-2oc2cc(O)ccc12 | 0%[39.9 µM] | 0% | . | . | . | .
Cn1c(-c2ccc(Br)o2)nc2ccccc21 | 10µM* | 0% | 0 | -4% | 7% | 27
O=C(NCCCCN1CCCC1)c1ccc(-n2c(=O)c(=O)[nH]c3ccccc32)cc1 | -1% | . | . | . | . | .
c1ccc(-c2nc3ccccc3o2)nc1 | -21% | 5% | 1 | -2% | 3% | -2
CCN(CC)c1ccc2cc(-c3nc4ccccc4[nH]3)c(=O)oc2c1 | ? | ? | 152* | -4% | ? | 26
Nc1cc(S(N)(=O)=O)ccc1SSc1ccc(S(N)(=O)=O)cc1N | -4%[7.66 µM] | . | . | . | . | .
SMILES | Luc counter | CBFb RUNX1 block | TRPV1 agonist | TCR act | MBNL1-CUG inh | TRPV1 PAM
CCc1cccc(NC(=O)CCCN2C(=O)NC(C)(C)C2=O)c1 | . | . | 6 | 3% | . | 3
Cc1ccc(C(=O)Nc2sc3c(c2C(=O)O)CCCCC3)o1 | 7.9µM* | 28% | 3 | 2% | -10% | 1
Oc1ccccc1/C=N/Nc1nccnc1Cl | ? | . | ? | -1% | 17% | -13
COc1ccc([C@@H](Nc2ccccn2)c2cc(C(C)(C)C)cc(C(C)(C)C)c2O)cc1 | -4%[7.66 µM] | . | . | . | . | .
c1ccc(C2=NN[C@@H]3c4ccccc4-c4ccccc4N3C2)cc1 | -9%[7.66 µM] | . | . | . | . | .
C[N+](C)(C)c1nc(N)nc2c1ncn2[C@H]1O[C@@H](CO)[C@@H](O)[C@H]1O | -2%[7.66 µM] | . | . | . | . | .
C=C(C#N)C(=O)OCC | . | 6%[21.7 µM] | . | . | . | .
Cc1cccc2c1-c1sc(C(=O)N3CCCCC3)cc1CO2 | . | . | 88* | 5% | 12% | 2
N/C(=N\OC(=O)c1ccc(F)cc1)c1nonc1N | 11µM* | 4% | ? | 0%[46.1 µM] | . | -10
Cc1cc(C)nc(N2CCC(C(=O)Nc3ccc4c(c3)OCO4)CC2)n1 | 0% | 3% | 13 | -16% | 8% | -11
CCOC(=O)[C@H]1[C@H]2COc3ccc(OC)cc3[C@@H]2N2C(=O)c3cc(C)ccc3NC(=O)[C@@]12C | . | . | 99* | 0% | . | 12
O=C(O)c1ccccc1NS(=O)(=O)c1cccc2ccccc12 | -3% | . | . | . | . | .
Cc1ccc(-c2nc3ccccc3n2C)o1 | 7.9µM* | 3% | -1 | 0% | -3% | 3
Cc1cc(S(=O)(=O)N2CCC(N3CCCCC3)CC2)ccc1-n1cnnn1 | -4% | -10% | 6 | 1% | 7% | -1
N#CCc1ccccc1[N+](=O)[O-] | . | 8%[21.7 µM] | . | . | . | .
CCC(=O)/C=C1/Sc2ccc(OC)cc2N1CCO | -4% | 0% | -2 | 1% | 0% | 1
Cc1cc(C(=O)Nc2ccc([N+](=O)[O-])cn2)cs1 | . | . | 83* | 3% | ? | -36
COc1ccc(C(=O)NCCC2=CCCCC2)cc1[N+](=O)[O-] | 0% | -2% | 88* | -4% | ? | -26
c1cc2c(cc1C1=NNC(=NC3CC3)SC1)OCCO2 | 2.2µM* | -18% | 1 | -1% | 10% | 8
CCN(CC)S(=O)(=O)c1ccc(/C=C/C(=O)Nc2cccc(F)c2)cc1 | 2% | 9% | 97* | 3%[46.1 µM] | . | -11
Cc1occc1C(=O)Nc1ccc2c(c1)OCCO2 | 7.1µM* | -2% | -5 | 7% | 0% | -4
O=C(O)[C@@H]1[C@H](C(=O)O)[C@H]2C(=O)C=C[C@H]1N2Cc1ccccc1 | 0%[7.66 µM] | . | . | . | . | .
NS(=O)(=O)c1cccc(NC(=O)/C=C/c2cccs2)c1 | -4% | 3% | 94* | . | ? | -7
CC(C)CNC(=O)C1CCN(c2ccc(S(=O)(=O)N3CCOCC3)cc2Cl)CC1 | 0% | -3% | -2 | . | 2% | -40
CCCCn1nc(NC(=O)COC)c2cc3ccc(C)cc3nc21 | . | . | 89* | 0% | 20% | -22

Compound activity as filed in PubChem BioAssay.
